# Source: PubChem BioAssay (EPA / NIEHS)
# Active and inactive are the calls of the source. How the source made its calls: active means hit-call score of the fitted dose curve at least 0.9, where 1 is the maximum; inactive means score below 0.9.
# Assay: APR_HepG2_MitoMembPot_24hr: Apredica 24-hour HepG2 Assay for Mitochondrial Membrane Potential (AID 2282911)
# Conditions: imaging, actives raise or lower the signal
# Method: APR_HepG2_24hr is a cell-based, multiplexed-readout assay that uses HepG2, a human liver cell line, with measurements taken at 24 hours after chemical dosing in a 384-well plate.APR_HepG2_MitoMembPot_24hr is one of 10 assay component(s) measured or calculated from the APR_HepG2_24hr assay. It is designed to make measurements of dye binding, a form of membrane potential reporter, as detected with fluorescence intensity signals by HCS Fluorescent Imaging technology.Data from the assay component APR_HepG2_MitoMembPot_24hr was analyzed into 1 assay endpoint. This assay endpoint, APR_HepG2_MitoMembPot_24hr, was analyzed with bidirectional fitting relative to DMSO as the negative control and baseline of activity. Using a type of membrane potential reporter, gain or loss-of-signal activity can be used to understand changes in the signaling. Furthermore, this assay endpoint can be referred to as a primary readout, because this assay has produced multiple assay endpoints where this one serves a signaling function. To generalize the intended target to other relatable targets, this assay endpoint is annotated to the cell morphology intended target family, where the subfamily is organelle conformation.
# Cells were treated with dimethyl sulfoxide (DMSO) as a solvent control at a final concentration of 0.5% v/v or with compounds in DMSO with a resulting final DMSO concentration of 0.5% v/v. Compound treatment was done at concentrations of 0.39, 0.78, 1.56, 3.12, 6.24, 12.5, 25, 50, 100, and 200 uM in duplicate on each plate. Cells were treated with compounds for 1, 24, or 72 hr. Carbonyl […] m-chloro-phenylhydrazone (CCCP) and taxol were used as positive controls for mitochondrial function and cytoskeletal stability, respectively; DMSO served as the negative control for this experiment. Cells were fixed by the direct addition of 50 uL formaldehyde in Hank's Balanced Salt Solution (HBSS) to a final concentration of 3.7%. After incubation in the fixation medium for 30 min at room temperature (293-298 K), cells were rinsed twice with HBSS and treated with cell permeabilization buffer (16 uL of 0.5% Triton X-100) for 10 min at room temperature (293-298 K) before labeling. For mitochondrial membrane potential and mitochondrial measurements, pre-fixed cells were incubated with 50 uL of MitoTracker Red CMXRos (Invitrogen) at a concentration of 250 nM for 30 min before fixation. In the remaining cases, post-fixed cells were labeled by incubation with a multiplexed mixture of primary antibodies in HBSS for 60 min at room temperature (293-298 K) to detect immunoreactivity of c-Jun (1:500), phospho-histone H3 (1:100), phospho-histone H2A.x (1:200), p53 (1:400), alpha-tubulin (1:200) and Hoechst 33342 (2 ug/mL). Cells were labeled for multiplexed imaging on two separate plates: a) Hoechst 33342, MitoTracker Red, phospho-histone H3, and alpha-tubulin, and b) Hoechst 33342, phospho-histone H2A.x, and c-Jun. A final rinse with HBSS (50 uL) was performed before analysis. The primary and secondary antibodies for the proteins were phospho-histone H3 (rabbit anti-phospho-histone H3 and FITC-donkey anti-rabbit IgG), phospho-histone H2A.x (mouse anti-phospho-histone H2A.x and FITC-donkey anti-mouse IgG), c-Jun (rabbit anti-phospho-c-Jun and Cy3-donkey anti-rabbit IgG), p53 (sheep anti-p53 and Cy5-donkey anti-sheep IgG), alpha-tubulin (mouse anti-alpha-tubulin and Cy5-donkey anti-mouse IgG). These antibodies are available as the CellCiphr HepG2 assay kit (Millipore).Digital images of each well were captured using a Cellomics ArrayScan VTI (Thermo Scientific Cellomics) (0.8 NA objective, 0.63x optical coupler, and XF-93 filter set) at 20x magnification. The images were acquired using the autofocus feature of the ArrayScan instrument, which entails the following steps. First, the camera focuses on channel 1 (Hoechst 33342), where nuclei are identified. Second, a Z offset of 1 um is used for capturing mitochondria (MitoTracker Red). […]
SMILES,outcome,AC50
Nc1ccc(-c2ccc(N)cc2)cc1,inactive,–
C=CC(N)=O,inactive,–
CN(C)CCO,inactive,–
Cc1cc(O)ccc1Cl,inactive,–
CN(C)c1nc(=O)n(C2CCCCC2)c(=O)n1C,inactive,–
O=S(=O)(O)C(F)(F)C(F)(F)C(F)(F)C(F)(F)C(F)(F)C(F)(F)F,inactive,–
Cc1ccccc1O,inactive,–
CC(c1ccc(O)cc1)(c1ccc(O)cc1)c1ccc(O)cc1,–,29.5 µM (active)
Cc1cccc([N+](=O)[O-])c1,inactive,–
Cc1cccc(C)c1N,inactive,–
Cc1ccccc1[N+](=O)[O-],inactive,–
O=C(O)C(F)(F)C(F)(F)C(F)(F)C(F)(F)C(F)(F)F,inactive,–
C=CC(=O)NCNC(=O)C=C,inactive,–
CCCCCCCCOC(=O)c1ccccc1C(=O)OCCCCCCCC,inactive,–
O=NN(c1ccccc1)c1ccccc1,inactive,–
CC(C)(O)C(=O)Nc1ccc([N+](=O)[O-])c(C(F)(F)F)c1,inactive,–
N#Cc1ccc(N(CC(N)=O)CC(F)(F)F)cc1C(F)(F)F,inactive,–
Clc1ccc(C(c2ccccc2Cl)C(Cl)(Cl)Cl)cc1 (stereo not given),inactive,–
CCC(C)(CC)c1cc(NC(=O)c2c(OC)cccc2OC)on1,inactive,–
C[C@]12CCC(=O)C=C1CC[C@@H]1[C@@H]2CC[C@]2(C)C(=O)CC[C@@H]12,inactive,–

SMILES,outcome,AC50
CCOP(=S)(OCC)SCSC(C)(C)C,–,0.0494 µM (active)
c1cc2ccc3cccc4ccc(c1)c2c34,–,92.1 µM (active)
CCC(C)(c1ccc(O)cc1)c1ccc(O)cc1,–,57.6 µM (active)
COS(=O)(=O)OC,inactive,–
CCCCCCCCCC[N+](C)(C)CCCCCCCCCC,–,26 µM (active)
ClC1=C(Cl)[C@]2(Cl)[C@@H]3[C@@H]4C[C@@H]([C@H]5O[C@@H]45)[C@@H]3[C@@]1(Cl)C2(Cl)Cl,inactive,–
O=C(NC(=O)c1c(F)cccc1F)Nc1cc(Cl)c(OC(F)(F)C(F)F)c(Cl)c1,inactive,–
CCC(=O)O[C@H]1CC[C@H]2[C@@H]3CCC4=CC(=O)CC[C@]4(C)[C@H]3CC[C@]12C,inactive,–
CC(C)C(=O)OCC(C)(C)C(OC(=O)C(C)C)C(C)C (stereo not given),inactive,–
CCOCCOC(C)=O,inactive,–
CCNc1nc(NC(C)C)nc(SC)n1,inactive,–
CCCCCCCCCc1ccc(O)cc1,inactive,–
ClC(Cl)=C(c1ccc(Cl)cc1)c1ccc(Cl)cc1,–,23.2 µM (active)
Oc1ccc(Cl)cc1Cl,inactive,–
COc1ccc(O)c(C(C)(C)C)c1,inactive,–
CCSC(=O)N(CC)C1CCCCC1,inactive,–
CCOC(=O)C(O)(c1ccc(Cl)cc1)c1ccc(Cl)cc1,–,7.9 µM (active)
Clc1ccc(C(Cl)(Cl)Cl)cc1,inactive,–
C[C@]12CCC(=O)C=C1CC[C@@H]1[C@@H]2CC[C@@]2(C)[C@H]1CC[C@]2(C)O,inactive,–
CCCCCCOC(=O)c1ccccc1C(=O)OCCCCCC,–,112 µM (active)
